According to PubChem BioAssay AID1619 (SRMLSC, 2009):
Among all 220,000 compounds or so, about 830 (0.38%) were called active.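 How the source made its calls: active means compound inhibiting the enzyme by more than half at any dose during confirmatory dose-response retesting; inconclusive means strong single-dose inhibitors picked by rank but not retested; inactive means the rest.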 Only a sample is shown. Measured potencies and affinities stand elsewhere.

target: Leucine aminopeptidase (Plasmodium falciparum (isolate 3D7)) (UniProt Q8IL11); experiment: P. falciparum M17LAP inhibitors, primary screen, biochemical, fluorogenic H-Leu-NHMec substrate, 1536-well (AID 1619); details: recombinant M17LAP, H-Leu-NHMec fluorogenic kinetic assay; at 30 µM; active compounds read high;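 further: plate controls were full reaction with DMSO carrier for no effect and no enzyme background for full effect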
Sequence (Q8IL11 whole entry, looked up): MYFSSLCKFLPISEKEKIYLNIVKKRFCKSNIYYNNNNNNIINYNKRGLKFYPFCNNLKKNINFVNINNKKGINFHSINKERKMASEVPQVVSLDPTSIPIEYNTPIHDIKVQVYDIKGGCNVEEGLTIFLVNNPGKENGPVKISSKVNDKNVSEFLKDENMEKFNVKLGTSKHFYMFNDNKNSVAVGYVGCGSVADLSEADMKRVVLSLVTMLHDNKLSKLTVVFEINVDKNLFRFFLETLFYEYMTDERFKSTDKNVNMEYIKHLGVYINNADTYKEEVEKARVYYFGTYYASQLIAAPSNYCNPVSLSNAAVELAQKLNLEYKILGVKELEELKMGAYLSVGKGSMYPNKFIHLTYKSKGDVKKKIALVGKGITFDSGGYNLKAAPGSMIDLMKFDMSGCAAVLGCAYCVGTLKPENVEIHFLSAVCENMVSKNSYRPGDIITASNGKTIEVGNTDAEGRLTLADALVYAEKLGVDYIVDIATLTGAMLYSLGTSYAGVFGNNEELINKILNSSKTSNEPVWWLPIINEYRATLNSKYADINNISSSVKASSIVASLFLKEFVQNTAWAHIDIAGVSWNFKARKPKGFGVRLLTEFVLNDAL

inhibition, inactive:
Cc1cc(NS(=O)(=O)c2ccc(NC(=O)c3ccc(Br)o3)cc2)nc(C)n1 4.58%, N/C(=N\OC(=O)CCC1CCCC1)c1ccccn1 7.09%, CCOn1c(-n2nc(C)cc2C)nc2ccccc2c1=O -1.28%, Cc1ccc(-c2noc(CCC(=O)NCC3CCN(Cc4cccc(C)c4)CC3)n2)cc1 -0.25%, COc1cc(/C=C2/NC(=O)N(Cc3ccccc3F)C2=O)ccc1Oc1ccc([N+](=O)[O-])cn1 -10.8%, COc1cccc(CN2CCN(C3CCN(c4ccccc4F)CC3)CC2CCO)c1 (stereo not given) 3.43%, COc1ccc(NC(=O)CSc2ccccc2)c([N+](=O)[O-])c1 13%, CCOc1ccc(NC(=O)Cc2cccc3ccccc23)c([N+](=O)[O-])c1 33.7%, COc1ccc(NC(=O)CSc2ccccn2)c([N+](=O)[O-])c1 4.06%, CCOc1ccc(OCC(=O)Nc2ccc(OC)cc2[N+](=O)[O-])cc1 -4.57%, COc1ccc(NC(=O)CSc2nncn2C)c([N+](=O)[O-])c1 41.3%, CCOc1ccc(NC(=O)COc2ccccc2)c([N+](=O)[O-])c1 4.93%, CCCc1cc(=O)oc2cc(OCC(=O)Nc3cc(C)on3)ccc12 -41.2%, CCNS(=O)(=O)c1ccc2c(c1)n(C)c(=O)n2C 6.77%, [O-]/C(=C(\C(=S)Nc1ccccc1F)[n+]1ccccc1)c1ccc(-c2ccccc2)cc1 -0.96%, CCc1ccc(N(C(=O)c2snc(C(N)=O)c2N)C(C(=O)NCC2CCCO2)c2cccs2)cc1 (stereo not given) -0.4%, Cn1ncc([N+](=O)[O-])c1C(=O)Nc1nc2ccccc2n1CCN1CCCCC1 48.4%, Cc1ccc(NC(=O)COC(=O)Cc2ccsc2)cc1S(=O)(=O)N(C)C 3.8%, CCOC(=O)c1ccc(NC(=O)Cn2nnc(-c3ccccc3F)n2)cc1 -13.6%, CCOC(=O)c1cc(=O)n2nc(-c3ccc(C)cc3)nc2s1 10.8%, CC(C)Cn1c(N)c(C(=O)COC(=O)c2cc(F)cc(F)c2)c(=O)n(C)c1=O 3.99%, CCOc1ccc(C2/C(=C(\O)c3ccc(OC)c(OC)c3)C(=O)C(=O)N2c2cc(C)on2)cc1OC (stereo not given) 25.9%, C=CCn1c(-c2cccc(OCC)c2)n[nH]c1=S -4.71%, CCOc1cccc(-c2cc(C(=O)NN)[nH]n2)c1 3.47%, Cc1ccc(C(=O)NC2CCCCNC2=O)cc1C (stereo not given) 4.43%
